These results are taken from PubChem BioAssay (EPA / NIEHS).

Some structures have more than one record in an assay (separate samples or runs), and their calls can disagree. The source made the active and inactive calls. How the source made its calls: active means hit-call score of the fitted dose curve at least 0.9, where 1 is the maximum; inactive means score below 0.9.

The nature of test [1]: ATG_GLI_CIS: Attagene CIS-FACTORIAL HepG2 Assay for human Zinc Finger Protein GLI1 (AID 2282945). Particulars: HepG2, Attagene cis-factorial reporter mRNA, GLI element; actives raise or lower the signal. The procedure, abridged:
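HepG2 cells transiently transfected with cis-promoter multiplexed reporter units report endogenous transcription factor activity. After 24 h chemical exposure, reporter mRNA was quantified by RT-PCR, 6-FAM labelling, HpaI digestion and capillary electrophoresis, with bidirectional fitting against DMSO.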

Test [2] can be described thus: ATG_GRE_CIS: Attagene CIS-FACTORIAL HepG2 Assay for human Glucocorticoid Response Elements (GRE) (AID 2282947). Particulars: HepG2 GRE cis-reporter, Attagene multiplex mRNA; actives raise or lower the signal. Put shortly: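 HepG2 cells transiently transfected with multiple cis-promoter reporter units measure endogenous TF activity; 24 h compound exposure. Reporter mRNA quantified by RT-PCR, FAM labelling, HpaI digestion and capillary electrophoresis; bidirectional fit vs DMSO baseline.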

Test [3] in a line: ATG_ISRE_CIS: Attagene CIS-FACTORIAL HepG2 Assay for human Interferon Regulatory Factor 1 (IRF1) binding to an Interferon-Stimulated Response Element (ISRE) (AID 2282948). As to conditions: HepG2 ISRE cis-reporter (Attagene), mRNA transcription readout; actives raise or lower the signal. Put shortly: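 Transiently transfected HepG2 cells carrying cis-element reporter units, dosed 24 hours. Reporter mRNA quantified by RT-PCR, fluorescent primer extension, HpaI digestion and capillary electrophoresis. Bidirectional fitting relative to DMSO.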

Test [4] in a line: ATG_M_06_CIS: Attagene CIS-FACTORIAL HepG2 Assay for M06 Transcription Factor (Internal Marker) (AID 2282950). As to conditions: HepG2 Attagene CIS-FACTORIAL M06 internal marker reporter; actives raise or lower the signal. The procedure, abridged: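 HepG2 liver cells, 24 h exposure. Reporter transcripts from transfected cis-element constructs quantified by RT-PCR/capillary electrophoresis fluorescence. Bidirectional curve fit against DMSO.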

The target in test [5] is Hypoxia-inducible factor 1-alpha (Homo sapiens) (UniProt Q16665). The test is described as follows: ATG_HIF1a_CIS: Attagene CIS-FACTORIAL HepG2 Assay for human Hypoxia Inducible Factor 1 (HIF1A) (AID 2282951). Particulars: HepG2 Attagene cis-factorial HIF1a reporter transcription; actives raise or lower the signal. Put shortly: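 HepG2 cells transiently transfected with multiple cis-regulated reporter transcription units measure endogenous transcription factor activity. After 24 h exposure, reporter mRNA is quantified by RT-PCR with 6-FAM labelling, HpaI digestion and capillary electrophoresis. Bidirectional fitting against DMSO.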
Sequence of Hypoxia-inducible factor 1-alpha (Homo sapiens) (Q16665 whole entry, looked up): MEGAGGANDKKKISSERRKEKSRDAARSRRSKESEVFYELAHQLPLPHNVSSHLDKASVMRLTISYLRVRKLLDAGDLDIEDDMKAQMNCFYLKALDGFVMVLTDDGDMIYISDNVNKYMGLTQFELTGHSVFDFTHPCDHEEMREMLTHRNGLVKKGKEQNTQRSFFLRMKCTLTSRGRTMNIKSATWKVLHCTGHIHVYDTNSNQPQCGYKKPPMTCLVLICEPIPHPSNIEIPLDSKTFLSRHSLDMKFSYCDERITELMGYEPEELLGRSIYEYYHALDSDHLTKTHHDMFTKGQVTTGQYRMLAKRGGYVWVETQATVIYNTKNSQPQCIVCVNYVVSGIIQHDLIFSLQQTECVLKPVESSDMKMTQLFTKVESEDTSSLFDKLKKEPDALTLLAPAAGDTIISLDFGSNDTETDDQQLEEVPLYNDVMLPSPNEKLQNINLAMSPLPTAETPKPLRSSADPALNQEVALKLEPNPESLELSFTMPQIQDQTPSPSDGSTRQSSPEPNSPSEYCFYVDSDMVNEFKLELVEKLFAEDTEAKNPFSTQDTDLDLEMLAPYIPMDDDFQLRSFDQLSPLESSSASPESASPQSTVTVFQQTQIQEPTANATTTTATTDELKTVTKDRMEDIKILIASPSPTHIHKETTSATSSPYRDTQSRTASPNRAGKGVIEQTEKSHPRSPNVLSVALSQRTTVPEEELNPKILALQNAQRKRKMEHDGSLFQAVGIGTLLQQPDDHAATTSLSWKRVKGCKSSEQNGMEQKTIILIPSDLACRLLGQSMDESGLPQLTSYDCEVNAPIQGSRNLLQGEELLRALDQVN

The target in test [6] is Hepatocyte nuclear factor 6 (Homo sapiens) (UniProt Q9UBC0). Briefly: ATG_HNF6_CIS: Attagene CIS-FACTORIAL HepG2 Assay for human Hepatocyte Nuclear Factor 6 (HNF6) (AID 2282952). As to conditions: HepG2 Attagene cis-factorial HNF6 reporter transcription; actives raise or lower the signal. The procedure, abridged:
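HepG2 cells transiently transfected with cis-element-driven multiple reporter transcription units, dosed 24 h; reporter mRNA quantified by RT-PCR, FAM primer extension, HpaI digestion and capillary electrophoresis; bidirectional fit versus DMSO baseline.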

Test [7] addresses Heat shock factor protein 1 (Homo sapiens) (UniProt Q00613). Briefly: ATG_HSE_CIS: Attagene CIS-FACTORIAL HepG2 Assay for human Heat Shock Transcription Factor 1 (HSE) (AID 2282953). Particulars: HepG2 HSE cis-reporter, Attagene RNA transcription; actives raise or lower the signal. The procedure, abridged: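 Endogenous transcription factor activity captured via cis-promoter reporter units transfected into HepG2; treatment lasted 24 h. Fluorescence intensity of reporter fragments analysed with bidirectional curve fitting, DMSO baseline.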

Test [8] can be described thus: ATG_MRE_CIS: Attagene CIS-FACTORIAL HepG2 Assay for human Metal Responsive Element (MRE) (AID 2282954). As to conditions: HepG2 MRE cis-reporter transcription, Attagene multiplex; actives raise or lower the signal. Put shortly:
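HepG2 cells transiently transfected with multiple cis-element reporter units measure endogenous MTF1-driven transcription. After 24 h compound exposure, reporter mRNA is quantified by RT-PCR with 6-FAM labelling, HpaI digestion and capillary electrophoresis; bidirectional fits versus DMSO.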

Test [9] is described as follows: ATG_M_32_CIS: Attagene CIS-FACTORIAL HepG2 Assay for M32 Transcription Factor (Internal Marker) (AID 2282949).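 Further: background control marker of the multiplexed CIS panel rather than a real target.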 Particulars: HepG2 Attagene cis-factorial M32 reporter, mRNA; actives raise or lower the signal. Put shortly:
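Internal background marker read-out: RT-PCR/capillary electrophoresis fluorescence of reporter transcripts from transiently transfected HepG2 cells after 24 h chemical exposure. Activity fitted bidirectionally relative to DMSO negative control.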

The target in test [10] is Bile acid receptor (Homo sapiens) (UniProt Q96RI1). Briefly: ATG_IR1_CIS: Attagene CIS-FACTORIAL HepG2 Assay for human Nuclear Receptor Subfamily 1 Group H Member 4 (NR1H4), IR1 submotif (AID 2282946). Particulars: IR1 reporter transcription, actives raise or lower the signal. Put shortly:
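Transient MRTU transfection, HepG2; 24 h dosing; RNA → RT-PCR → 6-FAM primer extension → HpaI digest → capillary electrophoresis fluorescence. Gain/loss of signal fitted relative to DMSO.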

Sequence of Hepatocyte nuclear factor 6 (Homo sapiens) (Q9UBC0 whole entry, looked up): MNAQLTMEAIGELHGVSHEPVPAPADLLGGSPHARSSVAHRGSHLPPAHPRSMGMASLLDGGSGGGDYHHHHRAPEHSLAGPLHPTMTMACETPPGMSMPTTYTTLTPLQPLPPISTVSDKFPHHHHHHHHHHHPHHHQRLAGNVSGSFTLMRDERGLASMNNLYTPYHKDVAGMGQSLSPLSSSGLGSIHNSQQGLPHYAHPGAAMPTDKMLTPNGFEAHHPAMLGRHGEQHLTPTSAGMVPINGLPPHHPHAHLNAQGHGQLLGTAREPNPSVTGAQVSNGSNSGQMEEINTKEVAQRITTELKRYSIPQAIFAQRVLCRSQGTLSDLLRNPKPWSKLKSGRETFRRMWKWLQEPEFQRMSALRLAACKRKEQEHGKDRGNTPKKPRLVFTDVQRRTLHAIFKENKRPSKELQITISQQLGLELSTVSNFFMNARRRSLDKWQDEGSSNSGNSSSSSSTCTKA
Sequence of Heat shock factor protein 1 (Homo sapiens) (Q00613 whole entry, looked up, the tested form may be a part): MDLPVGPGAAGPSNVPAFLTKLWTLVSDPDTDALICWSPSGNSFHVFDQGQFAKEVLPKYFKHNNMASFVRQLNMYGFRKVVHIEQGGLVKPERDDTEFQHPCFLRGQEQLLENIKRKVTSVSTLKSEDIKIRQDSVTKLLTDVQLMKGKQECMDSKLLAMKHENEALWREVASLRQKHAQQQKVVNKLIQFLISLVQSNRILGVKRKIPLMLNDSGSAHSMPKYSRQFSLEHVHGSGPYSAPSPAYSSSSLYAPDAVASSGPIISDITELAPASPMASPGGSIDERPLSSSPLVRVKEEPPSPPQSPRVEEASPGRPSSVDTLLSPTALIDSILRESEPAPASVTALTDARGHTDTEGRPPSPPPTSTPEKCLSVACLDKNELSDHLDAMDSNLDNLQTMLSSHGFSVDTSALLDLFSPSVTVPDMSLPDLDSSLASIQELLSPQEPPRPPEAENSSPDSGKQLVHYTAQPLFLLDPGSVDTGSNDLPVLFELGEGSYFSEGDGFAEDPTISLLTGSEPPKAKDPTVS
Sequence of Bile acid receptor (Homo sapiens) (Q96RI1 whole entry, looked up): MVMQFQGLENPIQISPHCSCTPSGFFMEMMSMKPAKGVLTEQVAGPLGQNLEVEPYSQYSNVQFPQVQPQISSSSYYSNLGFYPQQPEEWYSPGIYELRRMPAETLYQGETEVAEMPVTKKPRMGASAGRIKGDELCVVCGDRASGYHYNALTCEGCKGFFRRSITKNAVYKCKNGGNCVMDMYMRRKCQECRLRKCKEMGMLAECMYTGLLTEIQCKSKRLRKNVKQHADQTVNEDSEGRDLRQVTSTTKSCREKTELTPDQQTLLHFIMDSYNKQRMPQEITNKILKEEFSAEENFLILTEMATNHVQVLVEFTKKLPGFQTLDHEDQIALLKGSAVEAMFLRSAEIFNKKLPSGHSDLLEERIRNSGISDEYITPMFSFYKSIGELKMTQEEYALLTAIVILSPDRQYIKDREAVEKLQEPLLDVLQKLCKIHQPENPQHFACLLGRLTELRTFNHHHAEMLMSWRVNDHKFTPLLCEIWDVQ

Consider `N#CN`, for which the result in [1], in test [2], in test [3], in test [4], in test [5] and in test [6] was inactive. Also, the result in [7] and in [8] was inactive.
As for `CNC(=O)CSP(=S)(OC)OC`, the outcome in test [1], in test [3], in test [9], in test [4], in test [5] and in test [6] was inactive. The call in [7] and in test [8] was inactive.
For the molecule `O=C1c2ccccc2C(=O)N1SC(Cl)(Cl)Cl`, the molecule was called inactive in [1], in [10], in test [3], in [4], in [5] and in test [6]. Further, the call in test [7] and in [8] was inactive.
On to `C[C@H]1[C@H](c2ccc(Cl)cc2)SC(=O)N1C(=O)NC1CCCCC1`, for which the call in [1], in [2], in [3], in test [9], in test [4] and in [5] was inactive. For the same molecule, the molecule was called inactive in test [6] and in test [7]. The AC50 in test [8] was 38.3 µM (active).
On to `COC(=O)c1ccccc1S(=O)(=O)NC(=O)Nc1nc(C)nc(OC)n1`, for which the molecule was called inactive in test [1], in test [10], in [3], in test [4], in test [5] and in test [6]. Further, the outcome in test [7] and in test [8] was inactive.
For `CCCN(CCC)c1c([N+](=O)[O-])cc(C(F)(F)F)cc1[N+](=O)[O-]`, the call in test [1], in [10], in test [3], in test [4], in test [5] and in test [6] was inactive. The result in [7] and in [8] was inactive.
As to `CC[C@H](C)[C@H]1O[C@]2(C=C[C@@H]1C)C[C@@H]1C[C@@H](C/C=C(\C)[C@@H](O[C@H]3C[C@H](OC)[C@@H](O[C@H]4C[C@H](OC)[C@@H](O)[C@H](C)O4)[C@H](C)O3)[C@@H](C)/C=C/C=C3\CO[C@@H]4[C@H](O)C(C)=C[C@@H](C(=O)O1)[C@]34O)O2` (tested in a mixture with another compound), the outcome in test [1], in test [2], in [3], in [4], in test [5] and in test [6] was inactive. The call in test [7] and in test [8] was inactive.
Take `COP(=O)(OC)OC=C(Cl)Cl`: the outcome in test [1], in test [4], in test [5], in test [6] and in [7] was inactive. Further, the AC50 in [3] is 50 µM (active); in [8], 36.7 µM (active).
Take `O=C(O)CCCOc1ccc(Cl)cc1Cl`: the result in test [1], in test [3], in test [9], in [4], in test [5] and in test [6] was inactive. Also, the molecule was classed as inactive in [7] and in test [8].
Take `CC(C)(C)C(O)C(Oc1ccc(Cl)cc1)n1cncn1` (stereo not given): the outcome in test [1], in test [3], in test [9], in test [4], in test [5] and in test [6] was inactive. Besides, the molecule was classed as inactive in [7] and in test [8]. The AC50 in test [8] was 7.83 µM (active).
For the molecule `O=C(NC(=O)c1c(F)cccc1F)Nc1ccc(OC(F)(F)C(F)OC(F)(F)F)c(Cl)c1` (stereo not given), the molecule was called inactive in [1], in test [2], in test [3], in [4], in test [5] and in [6]. Also, the call in test [7] and in test [8] was inactive.
Turning to `Clc1ccccc1-c1nnc(-c2ccccc2Cl)nn1`, the call in test [1], in test [3], in [4], in test [5], in test [6] and in [7] was inactive. Besides, the call in test [8] was inactive.
On to `O=C(O)COc1ccc(Cl)cc1Cl`, for which the molecule was called inactive in [1], in [2], in test [3], in [4], in test [5] and in test [6]. For the same molecule, the molecule was classed as inactive in test [8].
For the molecule `CCOCN(C(=O)CCl)c1c(C)cccc1CC`, the molecule was classed as inactive in test [1], in [2], in test [3], in test [9], in [4] and in test [5]. Further, the outcome in test [6], in test [7] and in test [8] was inactive.
Turning to `[2H]C1([2H])[n+]2ccccc2-c2cccc[n+]2C1([2H])[2H]`, the molecule was classed as inactive in test [1], in test [2], in test [3], in test [4], in test [5] and in test [6]. For the same molecule, the call in test [7] and in test [8] was inactive.
